Results on 40 sequences are retold here after the supplement of paper PMC6555819.

The first test has as its system PPARg:RXRa 90nM:30nM, anti-RXR (NR concentration 90 nM, RXRa partner concentration 30 nM). Put plainly: PBM binding z-score (relative to random genomic background probes); higher = stronger binding; sequences stand for … in GC…GCGATTGACAGCGTAGAATGAAGG
In short, it runs like this:
(§1)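 For binding z-scores, the reference was random background probes on custom Agilent 4×180K protein-binding microarrays. These arrays were incubated 1 h with ligand-free nuclear receptor dimers in PBS pH 7.4, 2% milk, 0.02% Triton X-100, 1 mM DTT, 0.2 mg/mL BSA and 0.4 mg/ml salmon testes DNA. Fluorescence was scanned after antibody detection of each partner (one per run) and regression-normalized.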
Regarding CCTTGCGGGTCACGAGGTTATAGCACGACGAGCG, the PBM binding z-score was found to be 5.86.

TCGAGTAGGTTACCAATGGGGCTTTCAGCTTTCT: the PBM binding z-score was 0.796.

Turning to CGTCCAAGGACAAGGTCAGTGAAAGAGACTCGAA, the PBM binding z-score was determined as 0.648.

For the sequence ATCTCTAGGTAAGACTCAGTTCAGAGAAGAACGC, the PBM binding z-score came to 0.268.

In turn, TCTTGTAGATCAACAGGAGGTTAAGAAAGATCGA returned a PBM binding z-score of 1.56.

In the case of CCAGACAGGTGAGAAGGTAACTCAACCTCGATTA, the PBM binding z-score is 0.437.

For CTACCAAGGTGAGCAAGGTCGTTGATTACTATTC, the PBM binding z-score was -0.252.

As for AGTCAAAGTACACTAGGTAACGTAAGATTCAGCT, the PBM binding z-score is 0.295.

Regarding CGAACTAGGTCAGAAAAGGACAGTGAAGGATGAT, the PBM binding z-score turned out to be 3.

In turn, TCATATAGGTAAATGCTAGCTGAAAGTCCGATCT had a PBM binding z-score of 2.81.

With TTACTAAGGTGAGCTGAGGTCGTTGATCCAACTC, the PBM binding z-score is 0.711.

ACTAGCAGGCCAAGTTTGGGTTACTCAAACAAAG: the PBM binding z-score was -0.657.

TTACCAAGGTGAGCTGAGGACGTTGATCCAACTC: the PBM binding z-score is -0.212.

ATCTCTAGGTAAAAGTTCAATGAATCCCGAGGAT came in with a PBM binding z-score of 9.69.

GTACCAAGGTGAATGGGTCGTTGATGAGTAGGCG: the PBM binding z-score came to 0.732.

CAGCCTAGGTCAGGGCCAGTATCGGAGGAACGTT had a PBM binding z-score of 0.129.

In turn, CAAACTAGGTCAGGAGGTCAAAGTCCGCTTCCCG returned a PBM binding z-score of 7.43.

Regarding TAGCCTAGGTCATTCGGGCCAGTATAGTGTCGGC, the PBM binding z-score turned out to be 1.26.

In the case of ACAGACAGGCGAGTGAAGGTAACTCAGCTGGACG, the PBM binding z-score is -0.153.

For GGAACCAGGGCATTCGAGTTGATAGCATGGCGAT, the PBM binding z-score was 0.0636.

ATATGTAGGTTATCGGGTCAGTCAGTTTGCGCAT displayed a PBM binding z-score of 5.

With CCTTACGGGTCACTGACAGGTTATATCATTTGGA, the PBM binding z-score worked out at 2.98.

Turning to GCTCGGAGGACAAGGTCAAAGCTTTGTCCGTAGA, the PBM binding z-score was determined as 2.47.

In turn, GCTAGTTGGTCAGTAAAAGGCCACACACCGGTCG yielded a PBM binding z-score of 0.378.

With CCTTACGGGTCACTGACCGGTTATAGCATTTGGA, the PBM binding z-score was 2.95.

For CCTACTGGGCCACGAAGGGTCATTGATTCAGTGA, the PBM binding z-score was 2.58.

In turn, AGAATGAGGGCACGCTGAGTTGATAGCAGAGTAG returned a PBM binding z-score of 1.87.

In turn, GCTAACAGGCCATTTGGGTCACTCAATGACGGGC had a PBM binding z-score of -0.263.

The sequence TCGAGTAGGTTAGCGGCATTCAGAATGGCGTCGA showed a PBM binding z-score of 0.475.

TATACAGGGTTAAAGGCCAGAGTACGAATGTCGA yielded a PBM binding z-score of 4.7.

Consider CGAACTAGGTCTTCCAGGACAGTGAATACATTGA, for which the PBM binding z-score is 0.143.

In turn, TTACCAAGGTGAGCTGAAGTCGTTGATCCAACTC returned a PBM binding z-score of 0.0287.

For CGTGCAAGGTCAAGGTCAGTGAAAGAGACTCGAA, the PBM binding z-score worked out at 5.51.

Sequence CCGAGTAGGTTATGGGGCAATCAGGCAACGGTGA showed a PBM binding z-score of 4.39.

Take GCAGACGGGTGAAACGCAGGTAACTCAGGGTGGC: the PBM binding z-score was -0.536.

TATAGAGGGTCAAAGGCCAGAGTACGAATGTCGA showed a PBM binding z-score of 7.09.

GATACAGGGTCAGCTATAGGCCAGAGTATGGAAA had a PBM binding z-score of 2.08.

ATCTCTAGGTAAGACTCAGTTCAGGGAAGAACGC yielded a PBM binding z-score of 0.289.

In the case of AATACAGGGTCATCGTAGGCCTGAGTACGCACAG, the PBM binding z-score came to 4.74.

Sequence TCTTGTAGATCACAGGTTAAGAAAGCCGAAGCCT gave a PBM binding z-score of 4.64.

A further test has as its system PPARg:RXRa DBDmut IVT, anti-RXR (DBD mutation: RXRa K156A/R161A, NR concentration 270 nM, RXRa partner concentration 90 nM). Described as above. In short, it runs like this: as §1
Turning to CCTTGCGGGTCACGAGGTTATAGCACGACGAGCG, the PBM binding z-score worked out at 5.74.

Regarding TCGAGTAGGTTACCAATGGGGCTTTCAGCTTTCT, the PBM binding z-score is 3.39.

CGTCCAAGGACAAGGTCAGTGAAAGAGACTCGAA returned a PBM binding z-score of 0.434.

Sequence ATCTCTAGGTAAGACTCAGTTCAGAGAAGAACGC showed a PBM binding z-score of 1.92.

Consider TCTTGTAGATCAACAGGAGGTTAAGAAAGATCGA, for which the PBM binding z-score was 1.3.

Take CCAGACAGGTGAGAAGGTAACTCAACCTCGATTA: the PBM binding z-score stood at 1.22.

The sequence CTACCAAGGTGAGCAAGGTCGTTGATTACTATTC came in with a PBM binding z-score of 1.33.

Sequence AGTCAAAGTACACTAGGTAACGTAAGATTCAGCT came in with a PBM binding z-score of 1.45.

Sequence CGAACTAGGTCAGAAAAGGACAGTGAAGGATGAT displayed a PBM binding z-score of 6.88.

Consider TCATATAGGTAAATGCTAGCTGAAAGTCCGATCT, for which the PBM binding z-score is 3.73.

As for TTACTAAGGTGAGCTGAGGTCGTTGATCCAACTC, the PBM binding z-score was 2.04.

For the sequence ACTAGCAGGCCAAGTTTGGGTTACTCAAACAAAG, the PBM binding z-score came to 0.764.

Turning to TTACCAAGGTGAGCTGAGGACGTTGATCCAACTC, the PBM binding z-score is 0.681.

ATCTCTAGGTAAAAGTTCAATGAATCCCGAGGAT registered a PBM binding z-score of 2.16.

Sequence GTACCAAGGTGAATGGGTCGTTGATGAGTAGGCG had a PBM binding z-score of 1.52.

CAGCCTAGGTCAGGGCCAGTATCGGAGGAACGTT had a PBM binding z-score of 1.72.

For CAAACTAGGTCAGGAGGTCAAAGTCCGCTTCCCG, the PBM binding z-score was found to be 7.85.

On to TAGCCTAGGTCATTCGGGCCAGTATAGTGTCGGC, for which the PBM binding z-score worked out at 1.8.

As to ACAGACAGGCGAGTGAAGGTAACTCAGCTGGACG, the PBM binding z-score was -0.427.

Sequence GGAACCAGGGCATTCGAGTTGATAGCATGGCGAT yielded a PBM binding z-score of 3.39.

Consider ATATGTAGGTTATCGGGTCAGTCAGTTTGCGCAT, for which the PBM binding z-score was 7.7.

CCTTACGGGTCACTGACAGGTTATATCATTTGGA: the PBM binding z-score was 3.09.

In turn, GCTCGGAGGACAAGGTCAAAGCTTTGTCCGTAGA yielded a PBM binding z-score of 0.217.

Sequence GCTAGTTGGTCAGTAAAAGGCCACACACCGGTCG showed a PBM binding z-score of -0.0753.

CCTTACGGGTCACTGACCGGTTATAGCATTTGGA: the PBM binding z-score came out at 3.02.

CCTACTGGGCCACGAAGGGTCATTGATTCAGTGA displayed a PBM binding z-score of 4.42.

In the case of AGAATGAGGGCACGCTGAGTTGATAGCAGAGTAG, the PBM binding z-score stood at 5.59.

GCTAACAGGCCATTTGGGTCACTCAATGACGGGC returned a PBM binding z-score of 1.61.

Consider TCGAGTAGGTTAGCGGCATTCAGAATGGCGTCGA, for which the PBM binding z-score is 1.81.

TATACAGGGTTAAAGGCCAGAGTACGAATGTCGA displayed a PBM binding z-score of 0.697.

With CGAACTAGGTCTTCCAGGACAGTGAATACATTGA, the PBM binding z-score was 4.68.

In the case of TTACCAAGGTGAGCTGAAGTCGTTGATCCAACTC, the PBM binding z-score was 0.859.

In turn, CGTGCAAGGTCAAGGTCAGTGAAAGAGACTCGAA returned a PBM binding z-score of 3.53.

CCGAGTAGGTTATGGGGCAATCAGGCAACGGTGA yielded a PBM binding z-score of 3.71.

For GCAGACGGGTGAAACGCAGGTAACTCAGGGTGGC, the PBM binding z-score is -0.241.

With TATAGAGGGTCAAAGGCCAGAGTACGAATGTCGA, the PBM binding z-score stood at 2.58.

The sequence GATACAGGGTCAGCTATAGGCCAGAGTATGGAAA yielded a PBM binding z-score of 1.05.

In turn, ATCTCTAGGTAAGACTCAGTTCAGGGAAGAACGC returned a PBM binding z-score of 1.95.

AATACAGGGTCATCGTAGGCCTGAGTACGCACAG had a PBM binding z-score of 2.91.

Sequence TCTTGTAGATCACAGGTTAAGAAAGCCGAAGCCT yielded a PBM binding z-score of 2.16.
